Reference: PubChem BioAssay

Assay: E. coli acrAB mutant growth effects, primary screen, E. coli filamentation inducers, strain DRC39, OD650, 24 h (AID 1178);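 also: growth measured as culture turbidity by optical density at 650 nm; test concentration not given here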
Conditions: higher = more signal, called active from +8 up or from −8 down

z-score, inactive:
COCCOC(=O)N1C(=O)[C@@]2(c3cc(C#Cc4ccc(OC)cc4)ccc31)[C@H](c1ccc(OCCO)cc1)N1[C@H](c3ccccc3)[C@H](c3ccccc3)OC(=O)[C@H]1[C@@H]2C(=O)NC[C@H](O)c1ccccc1 -0.6, CC1CC/C=C\[C@H]2OC34C=CCN(Cc5ccccc5)C(=O)[C@H]3N(CCCCCCO)C(=O)[C@@H]4C2C(=O)O1 (stereo partly specified) 0.608, [N-]=[N+]=Nc1ccccc1[C@@H]1OC(c2ccc(OCCCO)cc2)=N[C@]1(CCS(=O)(=O)c1ccccc1)C(=O)NCC(O)CO (stereo partly specified) 0.125, COC(=O)[C@@]1(Cc2ccccc2)[C@H]2c3cc(C(=O)N(C)C)n(CCSC(=N)N)c3C[C@H]2CN1C(=O)c1ccccc1 -0.456, CC(C)[Si](C#CCCc1ccccc1)(O[C@H](c1ccccc1)c1cn(Cc2ccccc2)nn1)C(C)C -0.0409, O=C(NCc1ccc(F)cc1)[C@H]1C[C@H]2C(=O)N3CCC[C@H]3C(=O)N2[C@H]1c1ccc(O)cc1 0.639, COC(=O)[C@]1(Cc2ccccc2)N=C(c2ccc(OCCCO)cc2)O[C@@H]1c1ccccc1CN=[N+]=[N-] 1.28, CC(C)C[C@@H]1NC(=O)[C@@H]2C[C@H](C(=O)NCCCCCCNC(=O)CS)[C@H](c3cccc(OCCO)c3)N2C1=O -0.379, O=C1O[C@@H](c2ccccc2)[C@@H](c2ccccc2)N2[C@@H](c3ccc(OCCO)cc3)[C@]3(C(=O)Nc4ccc(C#CCCO)cc43)[C@@H](C(=O)O)[C@H]12 0.932, CCCC[C@H]1C[C@@H]1[C@@H]1N(C(C)=O)[C@H](c2cccc(OC)c2)CC12CC2 -0.083, C=C(COC)/C(=C/C[C@@H](OC(C)=O)c1ccccc1OCCO)c1cnc2ccccc2c1 -1.17, CN(C)CCCNC(=O)[C@@]1(C)c2ccccc2C(=O)N(Cc2ccc(OC(F)(F)F)cc2)[C@H]1c1ccc(CO)cc1 0.967, C=CC[C@]1(C(=O)NCC(O)CO)COC(c2ccc(OCCCO)cc2)=N1 (stereo partly specified) -0.34, C=CCC(OC(C)=O)[C@@H]1[C@@H](N(Cc2cccc3ccccc23)C(=O)c2ccc(-c3ccccc3)cc2)c2cc(OCCCO)ccc2N1C(=O)Cc1ccc2ccccc2c1 (stereo partly specified) -0.416, CCCCCC1=C2CNC(CC(C)C)(C(=O)OC)C=C2C(C)C1=O (stereo unspecified) 0.0841, CN1C(=O)[C@@H]2[C@@H](CC(COc3ccccc3)=C3[C@@H](CCc4ccccc4)OB(O)C[C@@H]32)C1=O 0.0204, COC(=O)[C@@]1(Cc2ccc(OC)cc2)[C@H]2c3cc(C(=O)N4CCCC4)n(Cc4ccc(C(F)(F)F)nc4)c3C[C@H]2CN1C(=O)c1ccccc1 -0.886, C=CCC(OC(C)=O)[C@@H]1[C@@H](N(Cc2cc3ccccc3o2)C(=O)Cc2ccc(OC)cc2)c2cc(OCCCO)ccc2N1C(=O)c1ccc2ccccc2n1 (stereo partly specified) 0.945, [N-]=[N+]=Nc1ccccc1[C@@H]1OC(c2ccc(OCCCO)cc2)=N[C@]1(Cc1ccccc1)C(=O)NCCN1CCOCC1 0.826, COc1ccc(C(=O)Nc2cccc(CN3C(=O)[C@]4(O[C@H](CC(=O)N5Cc6ccccc6C[C@H]5CO)[C@@H]([Si](C)(C)c5ccc(OC)cc5)[C@@H]4C)c4ccccc43)c2)cc1 0.0049, C=CCN1C(=O)[C@@]2(O[C@@H](CCn3cc([C@H](O)c4ccccc4)nn3)[C@H]([Si](C)(C)c3ccc(OC)cc3)[C@H]2C)c2cc(N3C(=O)c4cccc5cccc3c45)ccc21 0.0833, CC(C)(C)N1CC=CC23O[C@@H]4/C=C\CCCOC(=O)C4[C@H]2C(=O)N(CCCCCO)[C@@H]3C1=O (stereo partly specified) 0.0531, CN(C)CCCC[C@@H]1NC(=O)[C@@H]2C[C@H](C(=O)NCCCCCCNC(=O)CS)[C@H](c3ccc(O)cc3)N2C1=O -0.19, CC1CC/C=C\[C@H]2OC34C=CCN(CCN5CCOCC5)C(=O)[C@H]3N(CCCO)C(=O)[C@@H]4C2C(=O)O1 (stereo partly specified) -0.47, COc1ccccc1CN1C(=O)c2ccccc2[C@](Cc2ccccc2I)(C(=O)NCC(C)C)[C@@H]1c1ccc(CO)cc1 1.05, COCC(=C=CC[C@H](O)c1ccccc1OCCO)C[C@H](O)COCc1ccccc1 -0.348, O=C(NC1CC1)[C@@H]1c2ccccc2C(=O)N(Cc2ccc(OC(F)(F)F)cc2)[C@H]1c1ccc(CO)cc1 0.392, O=C1C2C=CC(C(O)c3c(F)cccc3Cl)N(Nc3ccc([N+](=O)[O-])cc3)C2C(=O)N1c1ccccc1 (stereo unspecified) -0.333, C[C@@H]1NC(=O)C([C@@H](C)OCc2ccccc2)NC(=O)[C@@]23C(=O)N[C@@H](Cc4ccccc4)C2[C@H](C)[C@@]2(C)O[C@H]2C3/C=C/C/C=C\CNC1=O (stereo partly specified) -0.602, CC1CC/C=C\[C@H]2OC34C=CCN(c5ccc(Cl)cc5)C(=O)[C@H]3N(CCCCCCO)C(=O)[C@]4(C)C2C(=O)O1 (stereo partly specified) 0.251, CC1=C([C@H](O)CCc2ccccc2)[C@H](CO)n2c(=O)n(-c3ccccc3)c(=O)n2C1 1.19, CCOC(=O)C[C@H]1[C@H](OC(=O)Cc2ccc3c(c2)OCO3)[C@@H](NC(=O)Cc2ccc(OC)cc2)c2cc(OCCCO)ccc2N1C(=O)Cc1ccc(OC)cc1 1.44, COc1ccc(C(O)C2C=CC3C(=O)NC(=O)C3N2Nc2ccc(Cl)cc2Cl)c2ccccc12 (stereo unspecified) -0.0977, C=C1C(=O)C=C2CN(C(=O)c3ccccc3)[C@@](Cc3ccc(OC)cc3)(C(=O)OC)[C@@H]12 -0.624, COC(=O)[C@@]1(Cc2ccccc2)[C@H]2c3cc(C(=O)N(C)C)n(Cc4ccc(S(C)(=O)=O)cc4)c3C[C@H]2CN1C(=O)c1ccccc1 -1.1, CCCNC(=O)[C@@]1(c2ccc([N+](=O)[O-])cc2)CC(=O)N(C(C)C)[C@@H]1c1ccc(CO)cc1 0.388
